Inconclusive results are not listed. Activity calls are given as the source filed them. The call rests on the fitted dose curve; in most records, active means well fitted cell-killing curve with a large enough effect; inconclusive means small, poorly fitted or top-dose-only effect, or effect the other way; inactive means no such curve, though single readings can be large or run the other way.
Assay: Quantitative High-Throughput drug screen in 47 multiple myeloma cell lines against the NCATS MIPE library collection: KHM11_PLB cell viability assay (AID 1918962); further: nearly all actives have a fitted effect of over 35% in size
Conditions: KHM11 myeloma cell viability, CellTiter-Glo ATP luminescence, 48 h; series mostly up to 45.8 µM; viability, % of DMSO control: at the top concentration
Text: PI: Beverly A. Mock Ph.D.
Laboratory of Cancer Biology and Genetics,
Center for Cancer Research, National Cancer Institute,
National Institute of Health, Bethesda, Maryland
Drug resistance and disease progression are common in multiple myeloma (MM) patients, underscoring the need for new therapeutic combinations. […] We hypothesized that effective combinations would reduce MYC expression and enhance p16 activity. […] These preclinical data identify potentially useful drug combinations for evaluation in drug-resistant MM and reveal potential mechanisms of combined drug sensitivity.
Described herein is the primary MIPE qHTS used to cherrypick compounds. Validated compounds were then further tested for potential synergistic activiy.
[1] Peat TJ, Gaikwad SM, Dubois W, Gyabaah-Kessie N, Zhang S, Gorjifard S, Phyo Z, Andres M, Hughitt VK, Simpson RM, Miller MA, Girvin AT, Taylor A, Williams D, D'Antonio N, Zhang Y, Rajagopalan A, Flietner E, Wilson K, Zhang X, Shinn P, Klumpp-Thomas C, McKnight C, Itkin Z, Chen L, Kazandijian D, Zhang J, Michalowski AM, Simmons JK, Keats J, Thomas CJ, Mock BA. Drug combinations identified by high-throughput screening promote cell cycle transition and upregulate Smad pathways in myeloma. Cancer Lett. 2023 Aug 1;568:216284. doi: 10.1016/j.canlet.2023.216284. Epub 2023 Jun 24. PMID: 37356470; PMCID: PMC10408729.
SEQUENCE No. (e.g., 1, 2, 3, etc.); […] (e.g., Cells, Incubation, Reagent, etc.); VALUE and DESCRIPTION.
1; Cells; 5 uL; white, solid bottom 1536-well Greiner assay plate.
2; Compounds; 23 nL; Kalypsis pin tool (Wako USA) equipped with a 1536-well pin head to transfer to the assay plates.
3; Incubation; 48 hours; 37C incubation.
4; Reagent;5uL; CellTiter Glo (Promega).
5; Detector; 425V; Luminescence; Viewlux PerkinElmer.
NOTES (numbers refer to Sequence numbers above)
1. The cell-based screening methods employed in this study were like those previously published. Briefly, the corresponding myeloma cell lines were screened in 1,536-well plates with 500 cells, 5-uL per well for inhibition of cell viability (assessed by measuring ATP levels with CellTiterGlo).
2. NCATS MIPE 4.0 library of approved and investigational drugs were added using the Kalypsis pin tool. Wells treated with DMSO only for 100% viability and media only wells for 0% viability were used as controls.
3. The assay plates were covered and incubated for 48 hours in a 37C, 5% CO2 incubator with controlled humidity.
4. After 48 hours, CellTilter-GloTM luminescent substrate mix (Promega) reagent was added to the assay plate and plates we incubated for 5 min at room temperature.
5. Signal was measured as median relative luminescence units on a ViewLux (PerkinElmer) multiplate reader.
[1] Heske CM, Davis MI, Baumgart JT, Wilson K, Gormally MV, Chen L, Zhang X, Ceribelli M, Duveau DY, Guha R, Ferrer M, Arnaldez FI, Ji J, Tran HL, Zhang Y, Mendoza A, Helman LJ, Thomas CJ. Matrix Screen Identifies Synergistic Combination of PARP Inhibitors and Nicotinamide Phosphoribosyltransferase (NAMPT) Inhibitors in Ewing Sarcoma. Clin Cancer Res. 2017 Dec 1;23(23):7301-7311. doi: 10.1158/1078-0432.CCR-17-1121. Epub 2017 Sep 12. PMID: 28899971; PMCID: PMC6636827.
Potency means the concentration at half of the fitted maximal effect.

Row | Structure (SMILES) | viability, % of DMSO control | Potency
1 | O=C(Nc1ccc(OC(F)(F)F)cc1)c1sccc1NCc1ccnc2ccccc12 | 104% (inactive) | –
2 | O=C(O)C1=CC(O)C(O)[C@H](O)C1 (stereo not given in full) | 105% (inactive) | –
3 | Cc1cccc2c1CC[C@H](CN1CCC(c3c(Cl)cccc3Cl)CC1)C[C@@H]2O | – | 20.9 µM (active)
4 | Nc1[nH]nc2nnc(-c3c(-c4ccccc4)nn4ccccc34)cc12 | – | 10.5 µM (active)
5 | NC(=O)c1nnn(Cc2cc(Cl)c(C(=O)c3ccc(Cl)cc3)c(Cl)c2)c1N | 96.2% (inactive) | –
6 | CCC[C@H](Nc1nc(-c2ccc(NC(=O)NCC)c(OC)c2)ncc1C)c1cccnc1 | 70% (inactive) | –
7 | COc1cc(C=CC(=O)O)ccc1O | 78% (inactive) | –
8 | CC[C@H](C=C[C@@H](C)[C@H]1CC[C@H]2[C@@H]3CC=C4C[C@@H](O)CC[C@]4(C)[C@@H]3CC[C@]12C)C(C)C | 78.4% [at 23.2 µM] (inactive) | –
9 | Nc1ncnc2c1c(-c1cccc(OCc3ccccc3)c1)cn2C1CC(CN2CCC2)C1 (stereo not given) | – | 16.6 µM (active)
10 | C=C[C@@H]1CN2CCC1C[C@@H]2C(O)c1ccnc2ccc(OC)cc12 (stereo not given in full) | 95.7% (inactive) | –
11 | N#Cc1c(N(CC(=O)O)CC(=O)O)sc(C(=O)O)c1CC(=O)O | 92.2% (inactive) | –
12 | CO[C@H]1/C=C\O[C@@]2(C)Oc3c(C)c(O)c4c(O)c(c(C=NN5CCN(C6CCCC6)CC5)c(O)c4c3C2=O)NC(=O)C(C)=CC=C[C@H](C)[C@H](O)[C@@H](C)[C@@H](O)[C@@H](C)[C@H](OC(C)=O)[C@H]1C | – | 0.118 µM (active)
13 | CN1CC(=O)NC1=NC(=O)Nc1cccc(Cl)c1 | – | 14.8 µM (active)
14 | Cc1ccc(NC(=O)c2ccc(CN3CCN(C)CC3)cc2)cc1Nc1nc(-c2cccnc2)cs1 | – | 7.43 µM (active)
15 | CCC(=O)OCC(=O)[C@@]1(OC(=O)CC)[C@@H](C)C[C@@H]2[C@H]3CCC4=CC(=O)C=C[C@]4(C)[C@@]3(F)[C@@H](O)C[C@@]21C | 121% (inactive) | –
16 | CC[C@H](C)n1cc(C)c2c(C(=O)NCc3c(C)cc(C)[nH]c3=O)cc(-c3ccc(N4CCNCC4)nc3)cc21 | – | 29.6 µM (active)
17 | C=CC[N+]1([C@H]2C[C@H]3[C@@H]4CC[C@H]5C[C@H](O)[C@@H](N6CCOCC6)C[C@]5(C)[C@@H]4CC[C@]3(C)[C@H]2OC(C)=O)CCCC1 | 141% (inactive) | –
18 | CN(C)CCOc1ccc(-c2nc(-c3ccc4c(c3)CCC4=NO)c(-c3ccncc3)[nH]2)cc1 | – | 1.32 µM (active)
19 | Cc1ccc2c(c1)C(=O)[C@]1(O)CCN(c3ccccc3)C1=N2 | 95.3% (inactive) | –
20 | O=C(O)CCNc1cc(N2CCc3ccccc3CC2)nc(-c2ccccn2)n1 | 86.9% (inactive) | –

Row | Structure (SMILES) | viability, % of DMSO control | Potency
21 | O=C(O)c1nc(=O)[nH]c(=O)[nH]1 | 87.9% [at 23.2 µM] (inactive) | –
22 | CC(C)c1c(C(=O)Nc2ccccc2)c(-c2ccccc2)c(-c2ccc(F)cc2)n1CC[C@H](O)C[C@@H](O)CC(=O)O | – | 18.7 µM (active)
23 | Cc1csc(-c2nnc(Nc3ccc(Oc4ncccc4-c4ccnc(N)n4)cc3)c3ccccc23)c1 | – | 23.5 µM (active)
24 | CNC1[C@H](O)C(O[C@@H]2C(O)C(O[C@H]3O[C@H]([C@@H](C)NC)CC[C@H]3N)[C@@H](N)C[C@H]2N)OC[C@]1(C)O (stereo not given in full) | 99.4% (inactive) | –
25 | O=C(c1ccc(F)c(F)c1Nc1ccc(I)cc1F)N1CC(O)([C@H]2CCCCN2)C1 | – | 0.0372 µM (active)
26 | CCOC(=O)c1c(CSc2ccccc2)n(C)c2cc(Br)c(O)c(CN(C)C)c12 | 96.8% (inactive) | –
27 | Fc1ccc(CNc2ncnc3ccc(F)cc23)cc1 | – | 8.33 µM (active)
28 | Cc1ccc(S(=O)(=O)Nc2nc3ccccc3nc2Nc2ccc3nsnc3c2)cc1 | – | 0.575 µM (active)
29 | CC1CCN(c2cc(N3CCN(C)CC3)ccc2NC(=O)c2cc(C#N)c[nH]2)CC1 | 149% (inactive) | –
30 | O=C(Nc1ncc(SCCN2CCCC2)s1)[C@]1(c2ccc(S(=O)(=O)C3CC3)cc2)C[C@@H]1C1CCCCC1 | – | 16.6 µM (active)
31 | CCc1cc(-c2n[nH]c(C)c2-c2ccc3c(c2)OCCO3)c(O)cc1O | – | 4.69 µM (active)
32 | Cc1[nH]c(C=C2C(=O)Nc3ccc(S(=O)(=O)N(C)c4cccc(Cl)c4)cc32)c(C)c1C(=O)N1CCN(C)CC1 | – | 18.7 µM (active)
33 | CCN1C[C@H](C)n2c(c(O)c3c(=O)n(Cc4ccc(F)c(Cl)c4)nc(C(=O)NC)c32)C1=O | 107% (inactive) | –
34 | OCCn1cc(-c2ccc3c(c2)CCC3=NO)c(-c2ccncc2)n1 | – | 4.69 µM (active)
35 | CN1CCC(COc2cnc(-c3cccc(Cn4nc(-c5cccc(C#N)c5)ccc4=O)c3)nc2)CC1 | – | 8.33 µM (active)
36 | CCOc1ccccc1N=Nc1c(C)[nH]n(-c2nc(-c3ccccc3)cs2)c1=O | 120% (inactive) | –
37 | CC[C@H]1OC(=O)[C@H](C)[C@@H](O[C@H]2C[C@@](C)(OC)[C@@H](O)[C@H](C)O2)[C@H](C)[C@@H](O[C@@H]2O[C@H](C)C[C@H](N(C)C)[C@H]2O)[C@](C)(O)C[C@H](C)C(=NOCOCCOC)[C@H](C)[C@@H](O)[C@]1(C)O | 72.2% (inactive) | –
38 | COc1cc2nc(-c3cc(F)ccc3O)nc(N[C@@H]3CNC[C@@H]3C(C)(C)O)c2cc1OC | – | 0.0743 µM (active)
39 | CCCCC(C=O)NC(=O)C(CC(C)C)NC(=O)OCc1ccccc1 (stereo not given) | 93.3% (inactive) | –
40 | C[C@@]1(c2cc(-c3cncnc3)c(F)cc2F)CCSC(N)=N1 | – | 3.32 µM (active)

Reference: PubChem BioAssay (NCATS)
